Measurements published in PubChem BioAssay (NCI).
The panel holds about 83,000 compounds, 20% with a hit somewhere; the sample as a whole holds those more often.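 Interpretation: 100, growth as untreated; towards 0, rising growth inhibition; 0, no net growth; 0 to -100, cell death. Compounds scoring below 10 were considered active.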 A number with no mark means an inactive call. Calls of active or inactive are those of the source.

Tested on: A549/ATCC NSCLC
Assay: NCI-60 one-dose screen, 48 h (100 = growth as untreated, 0 = no growth, -100 = all killed)
Settings: 10 µM unless noted

`CCN1CCN(Cc2ccc(NC(=O)Nc3ccc(-n4ccc5c(NC(=O)c6ccccc6)nccc54)cc3)cc2C(F)(F)F)CC1` was tested. Which growth did it give?
The growth was -62.8% (active).

With `Nc1nc(N)c2cc(NCc3ccc(Cl)c(Cl)c3)ccc2n1` as the compound, how does the growth read?
Its growth is -90.2% (active).

How did the growth turn out when `O=c1oc2ccccc2cc1-c1cc(-c2ccc(-c3cc(-c4cc5ccccc5oc4=O)nc(-c4cc5ccccc5oc4=O)c3)cc2)cc(-c2cc3ccccc3oc2=O)n1` was run?
Its growth is 101%.

With `C=C1C(=O)O[C@H]2[C@H]1CC/C(COC(=O)N[C@@H](Cc1c[nH]c3ccccc13)C(=O)OC)=C\CC[C@@]1(C)O[C@@H]21` as the compound, how does the growth read?
Its growth is 47.2%.

Which growth does the source give for `COc1cc(OC)c(Cl)cc1N` here?
The growth was 105%.

For `COC(=O)c1ccc2c(c1)nc(-c1cc3ccccc3[nH]c1=O)n2-c1cc(C(C)(C)C)[nH]n1`, which growth is on record?
Its growth is 81.5%.

`Fc1ccc(-c2nc(-c3ccc(-c4nc5ccc(F)cc5[nH]4)cc3)no2)cc1` was tested. Which growth did it give?
Its growth is 75.4%.

For `CCCC(CCC)(C(N)=O)C(=O)O`, which growth is on record?
The growth was 97.8%.

`CNC(=O)OC1C(O[C@H]2C[C@H]3[C@@H]4CC=C5C[C@@H](O)CC[C@]5(C)[C@H]4CC[C@]3(C)[C@H]2[C@H](C)C(=O)CCC(C)C)OCC(O)C1OC1OCC(O)C(O)C1OC(=O)c1ccc(OC)cc1` (some centres not stated) was tested. Which growth did it give?
The growth was 11.5%.

How did the growth turn out when `CC(=O)O[C@@H]1CC2C(C)(C)CCCC2(C)C2=C1C(=O)C(C(C)C)=CC2=O` (some centres not stated) was run?
The growth was -35% (active).

`CC(=O)Oc1c(Cl)c(Cl)c(Cl)c(Cl)c1Cl` was tested. Which growth did it give?
Its growth is 85.9%.

Which growth does the source give for `Oc1c(C(Nc2ccccc2Br)c2ccccc2)ccc2cccnc12` (configuration not stated) here?
Its growth is 22.6%.
